The source made the active and inactive calls. The calls were made as follows: active = hit-call score of the fitted dose curve at least 0.9, where 1 is the maximum; inactive = score below 0.9.
Experiments:
[1] = APR_HepG2_CellCycleArrest_24hr: Apredica 24-hour HepG2 Assay for Cell Cycle Arrest (AID 2282905); conditions: imaging, actives raise or lower the signal;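 also: cell cycle arrest scored as ratio of 2N to 4N nuclear DNA content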
Summary of the method: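 Step one: dose HepG2 with test compounds, 0.39–200 uM, 0.5% DMSO, 24 hr. Step two: fix, permeabilize, stain nuclei with Hoechst 33342. Step three: image six fields per well at 20x, quantify DNA content, fit bidirectionally relative to DMSO.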

[2] = APR_HepG2_NuclearSize_24hr: Apredica 24-hour HepG2 Assay for Nuclear Size (AID 2282907); conditions: high-content imaging, actives raise or lower the signal
Summary of the method: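 After fixation and permeabilization, 24-hr-treated HepG2 cells were stained with Hoechst 33342 and imaged on an ArrayScan (20x). Doses spanned 0.39–200 uM in duplicate. Nuclear diameter changes in either direction were fitted relative to 0.5% DMSO controls.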

[3] = APR_HepG2_CellLoss_24hr: Apredica 24-hour HepG2 Assay for Cell Loss (AID 2282908); conditions: high-content imaging;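 as to AC50: fit in both directions so a hit may be cell loss or gain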
Summary of the method: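 Duplicate wells received compound at ten concentrations (0.39–200 uM; final DMSO 0.5% v/v). After fixation with formaldehyde, nuclei stained with Hoechst 33342 were imaged at 20x. Loss or gain of cell count was fitted relative to DMSO controls.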

[4] = APR_HepG2_MicrotubuleCSK_24hr: Apredica 24-hour HepG2 Assay for Microtubule CSK Stabilty (AID 2282909); conditions: HepG2 microtubule cytoskeleton imaging, actives raise or lower the signal
Summary of the method: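 Microtubule stability is scored from tubulin immunofluorescence in fixed HepG2 cells imaged at 20x. Cells receive ten compound concentrations up to 200 uM for 24 h; taxol and DMSO serve as positive and negative controls.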

[5] = APR_HepG2_MitoticArrest_24hr: Apredica 24-hour HepG2 Assay for Mitotic Arrest (AID 2282910); conditions: high-content imaging, actives raise or lower the signal
Summary of the method: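 High-content imaging of fixed HepG2 cells labeled with Hoechst 33342 and anti-phospho-histone H3, after 24 h treatment. Ten concentrations 0.39 to 200 uM in duplicate, final DMSO 0.5%; changes fitted both directions relative to DMSO.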

[6] = APR_HepG2_MitoMembPot_24hr: Apredica 24-hour HepG2 Assay for Mitochondrial Membrane Potential (AID 2282911); conditions: imaging, actives raise or lower the signal
Summary of the method: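 Mitochondrial dye uptake (MitoTracker Red CMXRos, 250 nM, 30 min pre-fixation) in HepG2 after 24 hr compound exposure, 0.39–200 uM; ArrayScan images at 20x, activity fitted in both directions relative to DMSO.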

[7] = APR_HepG2_MitoMass_24hr: Apredica 24-hour HepG2 Assay for Mitochondrial Mass (AID 2282912); conditions: high-content imaging, actives raise or lower the signal
Summary of the method: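 Readout: fluorescence of MitoTracker Red CMXRos (250 nM, added 30 min pre-fixation) in fixed HepG2 cells imaged by HCS. Exposure lasted 24 hr at 0.39–200 uM; increases and decreases were both fitted relative to DMSO.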

[8] = APR_HepG2_p53Act_24hr: Apredica 24-hour HepG2 Assay for p53 Activation (AID 2282913); conditions: high-content imaging, actives raise or lower the signal;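 also: p53 protein immunofluorescence averaged per cell in HepG2 with Hoechst nuclei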
Summary of the method: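 Following 24 hr dosing of HepG2 at 0.39–200 uM, the cells undergo formaldehyde fixation, Triton permeabilization and multiplexed antibody labeling that includes p53 (Cy5). Signal from the imaging is referenced to DMSO solvent controls.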

[9] = APR_HepG2_CellCycleArrest_72hr: Apredica 72-hour HepG2 Assay for Cell Cycle Arrest (AID 2282914); conditions: high-content imaging, actives raise or lower the signal
Summary of the method: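 Using multiplexed high-content imaging, HepG2 nuclei stained with Hoechst 33342 (2 ug/mL) were analysed for DNA content after fixation and permeabilization. Treatment lasted 72 hr across 0.39–200 uM in duplicate with final DMSO 0.5% v/v; DMSO served as negative control.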

[10] = APR_HepG2_CellLoss_72hr: Apredica 72-hour HepG2 Assay for Cell Loss (AID 2282915); conditions: high-content imaging
Summary of the method: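 Cell number comes from Hoechst 33342-labelled nuclei, imaged at 20x after 3.7% formaldehyde fixation. Dosing was 0.39–200 uM, ten concentrations in duplicate, 0.5% DMSO final, for 72 h. Bidirectional fit relative to DMSO baseline.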

Measured: AC50

Cc1cc(N=Nc2ccccc2C)ccc1N
active: [1] 100 µM | [3] 70 µM | [5] 87.6 µM | [6] 101 µM | [7] 121 µM | [9] 21.5 µM | [10] 43.1 µM
inactive: [2] | [4] | [8]

c1ccc(N=Nc2ccccc2)cc1
inactive: [2] | [3] | [4] | [5] | [6] | [7] | [8] | [9] | [10]
active: [1] 63.1 µM

Clc1ccc(C(c2ccc(Cl)cc2)C(Cl)(Cl)Cl)cc1
active: [2] 56.5 µM | [3] 57.9 µM | [5] 50.1 µM | [6] 30.3 µM | [7] 44.4 µM | [8] 54.7 µM | [10] 50.5 µM
inactive: [1] | [4] | [9]

CC(C)(C)OOC(=O)c1ccccc1
inactive: [1]
active: [2] 38.6 µM | [3] 33.3 µM | [4] 48.2 µM | [5] 20.5 µM | [6] 33.8 µM | [7] 34.1 µM | [8] 22.8 µM | [9] 21.8 µM | [10] 26.6 µM

CCNS(=O)(=O)C(F)(F)C(F)(F)C(F)(F)C(F)(F)C(F)(F)C(F)(F)C(F)(F)C(F)(F)F
inactive: [2] | [7]
active: [1] 25.2 µM | [3] 38.9 µM | [4] 56 µM | [5] 46.3 µM | [6] 103 µM | [9] 36.4 µM | [10] 81.5 µM

Clc1ccccc1Cl
inactive: [1] | [2] | [3] | [4] | [5] | [6] | [7] | [9] | [10]

COP(=S)(OC)SCN1C(=O)c2ccccc2C1=O
inactive: [1] | [2] | [3] | [4] | [5] | [6] | [7] | [8] | [9] | [10]

Cc1ccc(N)cc1
inactive: [1] | [2] | [3] | [4] | [5] | [6] | [7] | [8] | [9] | [10]

O=[N+]([O-])C(Br)(CO)CO
inactive: [2] | [4] | [5] | [7] | [9]
active: [1] 116 µM | [3] 25.6 µM | [6] 84.6 µM | [10] 35.5 µM

[As]#[In]
inactive: [1] | [2] | [3] | [4] | [5] | [6] | [7] | [8] | [9] | [10]

CCOC(=O)[C@]1(c2ccccc2)Oc2ccccc2[C@@H]1N
active: [3] 86.7 µM | [4] 112 µM | [5] 111 µM | [7] 107 µM | [10] 116 µM
inactive: [1] | [2] | [6] | [9]

Reference: PubChem BioAssay (EPA / NIEHS)
